From PubChem
m-calpain inh: inhibitors of pig calpain II; purified calpain II, fluorogenic peptide substrate, 30 min; inhibition, % at 16 µM; 220,000 tested, 0.37% active; AID 1236;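 active = inhibition above about 50%, limit read from the data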
L929 necroptosis: L929 zVAD cell death inhibition. 220,000 tested, 0.38% active. L929 zVAD necroptosis rescue, ATP luminescence, 24 h; with zVAD 60 µM. viability rescue, % at 10 µM. AID 1377;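 active = activation, scaled between plate controls, above about 75%, limit read from the data; inactive = activation under that limit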;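 also: 0% = zVAD with DMSO and 100% = DMSO alone without zVAD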
Bim-Mcl-1: human Bim-Mcl-1 interaction inhibition; Q07820; Bead-based flow cytometry, Bim peptide-Mcl-1 binding; inhibition, % at 10 µM; 190,000 tested, 0.1% active; AID 1009; in the data active = inhibition above about 40%;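 also: 0% = no compound tracer wells and 100% = peptide blocker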
Target sequence (Q07820 whole entry, looked up): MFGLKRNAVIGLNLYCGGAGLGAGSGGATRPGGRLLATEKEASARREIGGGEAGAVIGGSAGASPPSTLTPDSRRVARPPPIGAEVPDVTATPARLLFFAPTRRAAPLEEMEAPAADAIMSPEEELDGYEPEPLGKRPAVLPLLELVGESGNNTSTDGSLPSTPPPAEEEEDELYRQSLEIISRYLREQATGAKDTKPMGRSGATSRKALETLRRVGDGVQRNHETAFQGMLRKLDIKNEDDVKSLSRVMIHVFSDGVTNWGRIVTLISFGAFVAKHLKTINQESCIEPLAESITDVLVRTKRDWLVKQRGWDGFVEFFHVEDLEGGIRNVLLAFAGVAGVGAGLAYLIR
Mcl1-Bid inh: Mcl-1/Bid interaction inhibition | Q07820 | TR-FRET Mcl-1/Bid-Dy647 peptide binding, 1536-well | inhibition, % at 21.7 µM | 220,000 tested, 0.97% active;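 active = compounds that cut the binding signal by more than half at the single screening dose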;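 also: His-tagged Mcl-1 with europium anti-His antibody binding Bid BH3 peptide; 0% = Mcl-1 plus peptide wells and 100% = peptide-only wells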
Mcl1 Noxa PPI: disrupts binding of human Mcl-1 to Noxa peptide. Q07820. TR-FRET Mcl-1/Noxa peptide binding, 2 h. inhibition, % at 21.7 µM. 220,000 tested, 1.5% active;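 active = compounds that cut the protein-peptide binding signal by more than 50% relative to plate controls in a single-dose test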;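 also: His-tagged Mcl-1 with rhodamine Noxa BH3 peptide and terbium anti-His antibody; 0% = Mcl-1 plus Noxa peptide wells and 100% = peptide-only wells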
TNF death inh: TNF-alpha cell death inhibition in Jurkat FADD-/- cells | Jurkat FADD-/- TNF necroptosis rescue, ATP luminescence, 24 h; 0 = TNF only, 100 = no-TNF cells | activation (protection from cell death), % at 10 µM | 220,000 tested, 0.068% active;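 active = activation, meaning protection from cell death, of at least 50% relative to plate controls; inactive = activation below 50%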;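 also: necroptosis triggered by 40 ng/mL TNF-alpha added together with compound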
zVAD death conf: confirmed blocker of zVAD induced death in L929 cells; shares compounds with L929 necroptosis; L929 zVAD-induced necroptosis rescue, ATP luminescence, 24 h; activation (protection from necroptosis), % at 10 µM; 760 tested, 16% active; AID 463117;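 active = mean protection from necroptosis of at least 50% over duplicate tests; inactive = mean protection below 50%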;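 also: 0% = cells with zVAD alone and 100% = vehicle cells without zVAD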
Starred values were filed as active, the others as inactive; / = not tested or not shown. Sampled rows, rich in hits. Any-hit rate of the full collection: about 2.8%.

SMILES	m-calpain inh	L929 necroptosis	Bim-Mcl-1	Mcl1-Bid inh	Mcl1 Noxa PPI	TNF death inh	others
CN1C(=O)C(=Cc2sc(=O)n(-c3ccccc3)c2N2CCCCC2)C(=O)N(C)C1=O	-15	-1	/	97*	-5	-16
Oc1ccc(/C=N/NP(=S)(c2ccccc2)c2ccccc2)cc1	47	0	0	5	5	0
O=C1NC(=O)C(=Cc2ccc(-c3ccccc3[N+](=O)[O-])o2)C(=O)N1	3	0	/	-71	21	-1
O=[N+]([O-])c1cc2c(cc1CNCCc1ccc3c(c1)OCO3)OCO2	-17	-1	-5	56*	20	1
N=C1c2ccccc2CN1c1ccc(F)c([N+](=O)[O-])c1	24	-1	/	-1	8	3
O=C(C1CCC(=O)N1C1CCCCC1)N1CCC2(CC1)OCCO2 (configuration not stated)	59*	1	-4	-10	7	0
O=C1NC(=O)C(=Cc2ccc(SC3CCCCC3)o2)C(=O)N1	-26	0	-5	-19	72*	-2
O=C(COC(=O)Cc1ccccc1)Nc1cccnc1Cl	-9	0	0	-17	-2	1
CCOC(=O)c1c(/N=C/C2C(=O)NC(=S)NC2=O)sc2c1CCC2	-164	3	0	35	-21	-2
O=c1[nH]c(O)c(C=Nc2ccccc2Oc2ccccc2)c(=O)[nH]1	-113	1	/	4	21	-5
OC1/C(=C/c2ccccc2F)N2CCC1CC2 (configuration not stated)	9	1	0	-40	14	1
CN1C(=O)NC(=O)/C(=C/c2ccc([N+](=O)[O-])s2)C1=O	16	-1	/	-51	53*	-24
O=C1NC(=O)C(=Cc2ccc(-c3cc(Cl)ccc3[N+](=O)[O-])o2)C(=O)N1	-90	4	-4	32	87*	-1
O=C(O)c1cccc2c1NC(c1cccc([N+](=O)[O-])c1)C1CC(Sc3ccccc3[N+](=O)[O-])C(Cl)C21 (configuration not stated)	3	1	-2	43	98*	-1
[N-]=[N+]=NC1C[C@H](n2ccc(=O)[nH]c2=O)O[C@@H]1CO (some centres not stated)	14	1	0	-7	1	3
Cc1ccc(NP(=O)(c2ccccc2)c2nc3ccccc3s2)cc1 (configuration not stated)	2	0	-2	-19	6	3
CCOC(=O)c1cncn1[C@H](C)c1ccccc1	12	/	-1	-9	-29	/
O=C(Nc1cccc(C(F)(F)F)c1)c1cccn(Cc2ccc3c(c2)OC(F)(F)O3)c1=O	52*	0	-3	-10	6	-2
COc1cc(/C=N/NC(=O)CN2CC(c3ccccc3)CC2=O)ccc1OC(=O)N(C)C (configuration not stated)	-10	0	0	-35	0	-3
O=C1NC(=O)N(c2ccccc2)C(=O)/C1=C\c1ccc([N+](=O)[O-])s1	-9	-1	/	-25	69*	-24
CCOc1ccc(N2C(=O)NC(=O)/C(=C\c3ccccc3[N+](=O)[O-])C2=O)cc1	-2	0	/	-52	48	0
O=C1Nc2ccccc2/C1=C/c1cnc[nH]1	13	86*	2	-13	4	-22	zVAD death conf=79*
CN1/C(=C\C=C2C(=O)NC(=S)NC2=O)C(C)(C)c2ccccc21	0	4	-3	82*	-35	-3
Cc1cccc(OCC(=O)N2CCN(Cc3ccncc3)CC2)c1	9	0	-4	60*	-48	1
COc1cc(/C=N/NP(=S)(c2ccccc2)c2ccccc2)ccc1O	53*	0	-2	2	15	1
SMILES	m-calpain inh	L929 necroptosis	Bim-Mcl-1	Mcl1-Bid inh	Mcl1 Noxa PPI	TNF death inh	others
O=C(O)CCn1cc(C=C2C(=O)NC(=S)NC2=O)c(-c2cccc(Cl)c2)n1	-42	34	1	14	97*	0
C=CCN1C(=O)NC(=O)/C(=C/c2ccc(N(C)C)c(Br)c2)C1=O	8	0	-3	-48	8	-2
O=C(O)CCn1cc(C=C2C(=O)NC(=O)NC2=O)c(-c2ccc(Br)cc2)n1	10	1	-1	-60	45	2
CCOc1ccc(N2C(=O)/C(=C\c3cccs3)C(=O)NC2=S)cc1	-17	0	2	36	67*	-1
CC(=NCC1CCCO1)c1c(O)n(C2CCCCC2)c(=O)[nH]c1=O (configuration not stated)	6	1	/	-18	-20	5
C[C@H]1C[C@@H](C)C(=O)[C@@H]([C@H](O)CC2CC(=O)NC(=O)C2)C1	20	77*	-3	-5	-4	-2	zVAD death conf=80*
c1ccc(CCN2CCC(N3CCN(c4ccccc4)CC3)CC2)cc1	-9	0	-2	-16	11	0
O=C(O)c1ccc2c(c1)C1C(Cl)C(Sc3ccccc3[N+](=O)[O-])CC1C(c1cccc([N+](=O)[O-])c1)N2 (configuration not stated)	-66	1	1	-49	77*	3
COCCNP(=O)(c1ccccc1)c1nc2ccccc2s1 (configuration not stated)	6	0	-2	58*	4	1
COc1cccc(NP(=O)(Oc2ccccc2)Oc2ccccc2)c1	26	1	-3	3	11	-3
COc1cccc(C2(O)CCN(CC(=O)Nc3nc(C)cs3)CC2)c1	-21	1	0	-17	12	1
CC(=O)Nc1ccccc1C(=O)C(=O)Nc1cccc(C(=O)N2CCC3(CC2)OCCO3)c1	4	2	-20	-5	16	0
Cc1cccc(-n2c(O)c(/C=C/C=Nc3ccccc3)c(=O)[nH]c2=O)c1	14	0	0	-28	6	-1
O=C1NC(=O)N(c2ccccc2)C(=O)/C1=C\C=C\c1ccccc1	-21	0	/	-1	70*	-25
